PubChem BioAssay
Several values for one entry are separate records, joined by “and”; a condition that tells them apart may be missing. Equal entries are not always repeated. Activity calls are given as the source filed them.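 Rule for the calls, unless noted: active = compounds whose cell count with miR-34 switched on is under 0.7 times the count with it off; inactive = the rest.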

What was measured:
[1] = sensitizers of A549 cells to miR-34 induction, primary screen, imaging, A549 dox-inducible miR-34, nuclei and caspase counts (AID 1347080); details: A549 miR-34 inducible, Hoechst nuclei count, 48 h
[2] = phospholipid biosynthesis inhibitors in animal cells, primary screen, cell-based, LOPAC library, screen 4 (AID 1347384; call rule not given here); details: phospholipid biosynthesis inhibition screen, at 10 µM
[3] = viability rescue of complex I mutant cybrids, primary screen, cell-based, galactose medium, ATP luminescence (AID 1645843;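 active = z-score of at least 1.8 in each of two replicates, scored against plate mean and spread of sample wells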;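 note: positive z means more ATP and so rescue of galactose-driven cybrid death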); details: complex I mutant cybrid cells, 72 h, stronger effect = higher value
[4] = molecular target: Mitogen-activated protein kinase 7 (Homo sapiens) (UniProt Q13164); experiment: ERK5 transactivation activators in reporter cells, primary screen, cell-based, HTS (AID 1508626;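 active = luciferase signal above three times the same-plate solvent-only control wells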;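 note: luciferase driven by Gal4-ERK5 fusion binding five Gal4 sites before minimal TATA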); details: HeLa Gal4-ERK5 transactivation, 18 h, at 5 µM, stronger effect = higher value
Mitogen-activated protein kinase 7 (Homo sapiens), sequence (Q13164 whole entry, looked up, the tested form may be a part): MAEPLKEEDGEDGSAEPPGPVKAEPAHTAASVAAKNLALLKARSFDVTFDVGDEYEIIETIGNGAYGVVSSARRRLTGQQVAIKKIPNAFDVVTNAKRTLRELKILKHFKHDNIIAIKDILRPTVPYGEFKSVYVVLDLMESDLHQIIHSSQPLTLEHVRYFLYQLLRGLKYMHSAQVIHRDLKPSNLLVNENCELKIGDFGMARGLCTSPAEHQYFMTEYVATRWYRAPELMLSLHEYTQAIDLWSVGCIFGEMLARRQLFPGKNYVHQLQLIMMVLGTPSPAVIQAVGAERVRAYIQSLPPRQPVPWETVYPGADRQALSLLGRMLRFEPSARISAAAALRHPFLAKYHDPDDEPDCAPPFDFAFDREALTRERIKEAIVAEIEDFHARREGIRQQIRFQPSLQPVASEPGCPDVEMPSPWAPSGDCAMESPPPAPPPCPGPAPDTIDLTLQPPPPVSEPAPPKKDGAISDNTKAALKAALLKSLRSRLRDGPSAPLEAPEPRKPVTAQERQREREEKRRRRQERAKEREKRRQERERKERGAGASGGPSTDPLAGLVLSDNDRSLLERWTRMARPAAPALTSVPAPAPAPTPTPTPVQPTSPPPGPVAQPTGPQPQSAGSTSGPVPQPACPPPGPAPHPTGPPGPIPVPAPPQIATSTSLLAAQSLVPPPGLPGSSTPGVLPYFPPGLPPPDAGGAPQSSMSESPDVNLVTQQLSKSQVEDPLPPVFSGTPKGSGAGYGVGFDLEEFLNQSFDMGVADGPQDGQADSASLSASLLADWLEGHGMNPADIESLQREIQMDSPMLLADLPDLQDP

[5] = survival rescue of mitochondrial mutant cells in low glucose, primary screen, MELAS cybrids, Rieske KO mouse fibroblasts, CellTiter-Glo (AID 1508586;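 active = mean z-score across replicates of 1.96 or higher in either the MELAS or the Rieske mutant cell line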;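 note: z relative to plate mean and SD of compound and empty wells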)
[6] = molecular target: NAD(+) hydrolase SARM1 (Homo sapiens) (UniProt Q6SZW1); experiment: SARM1 TIR NADase inhibitors, cell lysate, NAD-Glo luminescence (AID 1508614;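 active = compound whose remaining NAD level is above about 45 nM, limit read from the data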;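 note: higher remaining NAD means stronger inhibition of SARM1 NADase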); details: SAM-TIR HEK293T lysate NADase, at 1 µM, stronger effect = higher value
NAD(+) hydrolase SARM1 (Homo sapiens), sequence (Q6SZW1 whole entry, looked up): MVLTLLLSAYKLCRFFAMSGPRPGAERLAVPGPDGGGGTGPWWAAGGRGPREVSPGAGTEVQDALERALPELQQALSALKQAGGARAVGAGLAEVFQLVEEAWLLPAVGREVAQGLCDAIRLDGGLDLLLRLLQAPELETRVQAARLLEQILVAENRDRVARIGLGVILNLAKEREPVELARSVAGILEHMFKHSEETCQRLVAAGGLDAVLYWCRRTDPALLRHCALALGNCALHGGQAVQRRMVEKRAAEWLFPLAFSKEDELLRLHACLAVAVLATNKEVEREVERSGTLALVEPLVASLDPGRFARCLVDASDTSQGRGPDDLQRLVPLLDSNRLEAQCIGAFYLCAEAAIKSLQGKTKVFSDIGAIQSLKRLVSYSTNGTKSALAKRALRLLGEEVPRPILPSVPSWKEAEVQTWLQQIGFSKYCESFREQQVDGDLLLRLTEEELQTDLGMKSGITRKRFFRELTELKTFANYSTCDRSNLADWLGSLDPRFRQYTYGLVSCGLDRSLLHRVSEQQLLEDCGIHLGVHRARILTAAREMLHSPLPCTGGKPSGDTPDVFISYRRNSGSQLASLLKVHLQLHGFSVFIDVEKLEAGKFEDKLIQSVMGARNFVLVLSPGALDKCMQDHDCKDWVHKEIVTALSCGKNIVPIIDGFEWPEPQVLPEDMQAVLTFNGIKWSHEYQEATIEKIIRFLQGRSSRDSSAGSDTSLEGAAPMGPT

[7] = stronger effect = lower value, cell number ratio, induced over uninduced
[8] = measured here: relative caspase fold change +Dox/-Dox
[9] = measured here: total cells with miR-34 induction, stronger effect = lower value
[10] = measured here: total cells without miR-34 induction
[11] = MELAS cybrid survival, CellTiter-Glo 48 h, stronger effect = higher value
[12] = Rieske KO mouse fibroblast survival, CellTiter-Glo 72 h

| SMILES | fold change [1, 7] | fold change [1, 8] | cell count [1, 9] | cell count [1, 10] | outcome [2] | z-score [3] | luciferase signal [4] | z-score [5, 11] | z-score [5, 12] | remaining NAD [6] |
| --- | --- | --- | --- | --- | --- | --- | --- | --- | --- | --- |
| CCCCCCCC/C=C\CCCCCCCC(=O)NCc1ccc(O)c(OC)c1 | 1.07 (inactive) and 0.928 (inactive) and 0.945 (inactive) | 0.981 and 1.03 and 0.614 | 10500 and 5740 and 9140 | 9800 and 6180 and 9670 | inactive | -1.29 (inactive) and -1.24 (inactive) | – | – | – | – |
| C[C@](N)(Cc1ccc(O)cc1)C(=O)O | 1.06 (inactive) | 0.881 | 10300 | 9680 | inactive | 0.71 (inactive) | 60 AU (inactive) | – | – | – |
| CC[C@]12CCCN3CCc4c(n(c5ccccc45)C(=O)C1)[C@@H]32 | 0.89 (inactive) | 1.52 | 3350 | 3760 | – | – | – | 1.02 (inactive) | 0.169 | – |
| CCc1c(C)[nH]c2c1C(=O)C(CN1CCOCC1)CC2 (centres undefined) | 1.14 (inactive) and 0.913 (inactive) and 0.969 (inactive) | 1.35 and 0.853 and 0.538 | 11100 and 9250 and 9310 | 9700 and 10100 and 9610 | inactive | 0.39 (inactive) and -0.105 (inactive) | – | 0.0774 (inactive) | -0.448 | – |
| CC(=O)OCC(=O)[C@@]1(O)[C@H](C)C[C@H]2[C@@H]3CCC4=CC(=O)C=C[C@]4(C)[C@@]3(F)[C@@H](O)C[C@@]21C | 0.93 (inactive) | 1.03 | 6000 | 6450 | – | – | 120 AU (inactive) | -0.294 (inactive) | 0.00126 | 10 nM (inactive) |
| CCn1cc(C(=O)O)c(=O)c2cnc(N3CCNCC3)nc21 | 0.922 (inactive) | 1.25 | 9710 | 10500 | – | – | 56 AU (inactive) | 0.675 (inactive) | 0.0409 | 10 nM (inactive) |
| CN(C)CCCN1c2ccccc2Sc2ccccc21 | 0.997 (inactive) and 0.896 (inactive) and 0.916 (inactive) | 1.96 and 1.17 and 2.21 | 7860 and 8360 and 9720 | 7880 and 9340 and 10600 | inactive | -0.99 (inactive) | 44 AU (inactive) | -0.514 (inactive) | -0.0726 | 10 nM (inactive) |
| COc1c2occc2c(OC)c2c(=O)cc(C)oc12 | 0.924 (inactive) | 1.18 | 8440 | 9130 | – | – | 80 AU (inactive) | -0.15 (inactive) | -0.129 | 10 nM (inactive) |
| Nc1ccc(S(=O)(=O)Nc2cnc3ccccc3n2)cc1 | 0.892 (inactive) and 0.874 (inactive) | 0.858 and 3.15 | 8790 and 11400 | 9850 and 13000 | – | – | 84 AU (inactive) | 0.496 (inactive) | 0.547 | 10 nM (inactive) |
| Cc1ccc2c(Cl)cc(Cl)c(O)c2n1 | 0.915 (inactive) and 0.981 (inactive) | 0.745 and 0.409 | 9230 and 3330 | 10100 and 3390 | – | – | 32 AU (inactive) | -0.257 (inactive) | -0.123 | 10 nM (inactive) |
| CCC(=O)c1c(O)cc(O)cc1O | 0.895 (inactive) | 0.888 | 7860 | 8770 | – | – | 60 AU (inactive) | -0.229 (inactive) | -0.146 | 10 nM (inactive) |
| CC(C(=O)O)c1ccc2c(c1)[nH]c1ccc(Cl)cc12 (centres undefined) | 0.887 (inactive) and 0.921 (inactive) | 0.75 and 3.71 | 8310 and 12000 | 9370 and 13100 | – | – | 16 AU (inactive) | -0.267 (inactive) and -0.0777 (inactive) | -0.169 and 0.447 | 10 nM (inactive) |
| COc1ccc(C(=O)c2ccccc2O)c(O)c1 | 0.854 (inactive) and 0.825 (inactive) | 1.04 and 0.52 | 8680 and 11300 | 10200 and 13700 | – | – | 92 AU (inactive) | 0.849 (inactive) | -0.0959 | 10 nM (inactive) |
| Nc1ncnc2nc[nH]c12 | 0.911 (inactive) and 0.881 (inactive) | 0.822 and 4.73 | 8220 and 12600 | 9020 and 14300 | – | – | 72 AU (inactive) | -0.543 (inactive) | -0.641 | 10 nM (inactive) |
| Cc1cc(NC(=O)C2=C(O)c3ccccc3S(=O)(=O)N2C)no1 | 0.901 (inactive) and 0.859 (inactive) | 1.1 and 2.9 | 8700 and 11400 | 9660 and 13300 | – | – | 72 AU (inactive) | 0.335 (inactive) | 0.203 | 10 nM (inactive) |
| CCOc1ccc2nc3cc(N)ccc3c(N)c2c1 | 0.785 (inactive) and 0.928 (inactive) | 2.5 and 0.759 | 3210 and 7370 | 4090 and 7950 | – | – | 32 AU (inactive) | 7.85 (active) | 4.68 | 10 nM (inactive) |
| Nc1ccc(S(=O)(=O)Nc2nccs2)cc1 | 0.93 (inactive) and 0.957 (inactive) and 0.871 (inactive) | 1.04 and 0.824 and 4.44 | 8630 and 7440 and 10900 | 9270 and 7780 and 12500 | – | – | 84 AU (inactive) | -0.000944 (inactive) and 0.344 (inactive) | -0.264 and 0.18 | 10 nM (inactive) |
| O=C1c2c(O)cccc2Cc2cccc(O)c21 | 0.891 (inactive) | 1.8 | 11600 | 13000 | – | – | 180 AU (inactive) | 0.308 (inactive) | 0.465 | 10 nM (inactive) |
| Nc1ccc(C(=O)NCC(=O)O)cc1 | 0.905 (inactive) and 0.867 (inactive) and 0.907 (inactive) | 1.12 and 0.765 and 3.35 | 9600 and 8480 and 12000 | 10600 and 9780 and 13300 | – | – | 20 AU (inactive) | -0.372 (inactive) and 0.514 (inactive) | -0.0832 and -0.331 | 10 nM (inactive) |
